Data taken from PubChem BioAssay.
Calls of active or inactive are those of the source.

How the values were obtained:
[1] = small molecules captured by biotinylated probe aFSTL3 – biochemical, small-molecule microarray, fluorescence 635/667, stem cell growth factor project, primary screen (AID 1064); conditions: higher = more signal;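 note: measures binding of the biotinylated anti-FSTL3 antibody to printed compounds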
[2] = binders from COS7 lysate, DM2A8 probe, primary screen, torsin A project, cell lysate, small-molecule microarray, fluorescence 635/667 (AID 1065); conditions: higher = more signal, COS7 lysate expressing mutant human TOR1A
[3] = small molecules captured by biotinylated probe aFGF2 – biochemical, small-molecule microarray, fluorescence 635/667, stem cell growth factor project, primary screen (AID 1067); conditions: higher = more signal;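 note: measures binding of biotinylated aFGF2 protein to printed compounds on slides; z-score merges feature fluorescence and signal-to-noise across triplicate slides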
[4] = small molecules captured by biotinylated probe aFGF10 – biochemical, small-molecule microarray, fluorescence 635/667, stem cell growth factor project, primary screen (AID 1071); conditions: higher = more signal;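 note: score merges 667 nm spot intensity and signal to noise from triplicate slides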
[5] = target: Neurogenic locus notch homolog protein 2 (Homo sapiens) (UniProt Q04721); assay: small molecules binding Notch2 protein – biochemical, small-molecule microarray, 635 nm fluorescence, stem cell growth factors, primary screen (AID 1073); conditions: higher = more signal
[6] = target: Pro-neuregulin-1, membrane-bound isoform (Homo sapiens) (UniProt Q02297); assay: small molecules binding neuregulin-1 protein – biochemical, small-molecule microarray, fluorescence 635/667, psychiatric disease protein project, primary screen (AID 1075); conditions: NRG1 binding, 635 nm fluorescence, higher = more signal;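 note: score combines 667 nm spot fluorescence with signal to noise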
[7] = tested on: Neuregulin-1 EGF-like domain; assay: small molecules binding NRG1 EGF domain – biochemical, small-molecule microarray, 635 nm fluorescence, primary screen (AID 1081); conditions: higher = more signal;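 note: binding of the protein to compounds printed on small-molecule microarray slides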
[8] = FRG1 expression reporter modulators in myotubes – cell-based, C2C12 myotubes, firefly/Renilla luciferase, luminescence, FRG1 inhibition for FSHD, primary screen (AID 1084); conditions: FRG1 promoter luciferase, higher = more signal, called active from +8 up or from −8 down
[9] = small molecules captured by biotinylated probe aFST – biochemical, small-molecule microarray, fluorescence 635/667, stem cell growth factor project, primary screen (AID 1086); conditions: higher = more signal;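 note: score merges 667 nm fluorescence with signal-to-noise of each printed compound spot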
[10] = binders of probe aHhip on microarray, primary screen, stem cell growth factor project, biochemical, small-molecule microarray, fluorescence 635/667 (AID 1087); conditions: higher = more signal;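 note: score merges spot fluorescence at 667nm with spot signal to noise ratio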
[11] = tested on: PRMT1 (protein arginine N-methyltransferase 1); assay: small molecules binding arginine methyltransferase PRMT1 – biochemical, small-molecule microarray, 635 nm fluorescence, primary screen (AID 1088); conditions: higher = more signal;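 note: binding of Prmt1 protein to compounds spotted on small-molecule microarray slides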
[12] = growth effects on S. cerevisiae YJM789 – YJM789 clinical isolate, OD600, 24 h, basal, primary screen (AID 1089); conditions: higher = more signal, called active from +8 up or from −8 down;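 note: growth of clinical yeast isolate S. cerevisiae YJM 789 seeded 1000 cells per well; test concentration not given here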
[13] = S. pombe growth modifiers, basal conditions – strain 972, OD600, 24 h, no modulator, primary screen (AID 1090);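 note: basal condition with compound alone and no growth modifier present; test concentration not given here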; conditions: S. pombe 972 growth, higher = more signal, called active from +8 up or from −8 down
[14] = budding yeast growth modifiers under rapamycin – strain BY4716, OD600, 96 h, primary screen (AID 1091); note: test concentration not given here; conditions: S. cerevisiae BY4716 + rapamycin, higher = more signal, called active from +8 up or from −8 down
[15] = target: Torsin-1A-interacting protein 2 (Homo sapiens) (UniProt Q8NFQ8); assay: small molecules binding lysate-expressed LULL1 – cell lysate, human LULL1 lysate, 635/667 nm fluorescence, primary screen (AID 1092); conditions: small-molecule microarray, hLULL1 lysate binding, 635 nm fluorescence; higher = more signal;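 note: probe is lysate of COS7 cells overexpressing human LULL1; score merges per-feature 667 nm fluorescence with signal-to-noise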
[16] = optical density change of DRC41 E. coli – strain DRC41, OD650, 24 h, E. coli filamentation project, primary screen (AID 1093);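 note: MC1000 strain lacking acrAB efflux and sulA so SOS filamentation is blocked; test concentration not given here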; conditions: E. coli DRC41 growth, higher = more signal, called active from +8 up or from −8 down
[17] = probe aLefty2 binding to arrayed compounds – biochemical, biotinylated probe, 635/667 nm fluorescence, primary screen (AID 1094); conditions: small-molecule microarray, higher = more signal;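 note: score merges spot fluorescence near 667 nm with spot signal-to-noise ratio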
[18] = tested on: Noggin (protein binding on small-molecule microarray); assay: small molecules binding Noggin protein – biochemical, 635/667 nm fluorescence, primary screen (AID 1095); conditions: 635 nm fluorescence, higher = more signal;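 note: score merges 667 nm feature fluorescence with signal to noise over triplicate slides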
[19] = target: Neurogenic locus notch homolog protein 3 (Homo sapiens) (UniProt Q9UM47); assay: small molecules binding NOTCH3 protein – biochemical, 635/667 nm fluorescence, primary screen (AID 1096); conditions: small-molecule microarray, 635 nm fluorescence, higher = more signal
[20] = probe aEGFR binding to arrayed compounds – biochemical, biotinylated probe, 635/667 nm fluorescence, primary screen (AID 1097); conditions: small-molecule microarray, higher = more signal;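 note: probe is a biotinylated anti-EGFR antibody binding compounds printed on slides; score combines fluorescence near 667 nm and signal to noise of each spot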

Torsin-1A-interacting protein 2 (Homo sapiens), sequence (Q8NFQ8 whole entry, looked up): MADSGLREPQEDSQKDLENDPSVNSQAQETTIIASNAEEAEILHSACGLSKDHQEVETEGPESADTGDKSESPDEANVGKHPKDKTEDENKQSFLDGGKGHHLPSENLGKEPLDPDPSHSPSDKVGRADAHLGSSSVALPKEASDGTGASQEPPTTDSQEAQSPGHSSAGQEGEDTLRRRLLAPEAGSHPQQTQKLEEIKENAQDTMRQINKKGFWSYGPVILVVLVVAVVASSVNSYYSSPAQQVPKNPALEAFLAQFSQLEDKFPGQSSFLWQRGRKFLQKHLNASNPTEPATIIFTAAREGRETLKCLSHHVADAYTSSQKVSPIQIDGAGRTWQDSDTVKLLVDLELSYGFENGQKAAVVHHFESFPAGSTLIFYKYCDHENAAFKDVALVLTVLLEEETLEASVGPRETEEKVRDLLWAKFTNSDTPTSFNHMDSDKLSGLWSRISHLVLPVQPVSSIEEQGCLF
Neurogenic locus notch homolog protein 2 (Homo sapiens), sequence (Q04721 whole entry, looked up, canonical isoform): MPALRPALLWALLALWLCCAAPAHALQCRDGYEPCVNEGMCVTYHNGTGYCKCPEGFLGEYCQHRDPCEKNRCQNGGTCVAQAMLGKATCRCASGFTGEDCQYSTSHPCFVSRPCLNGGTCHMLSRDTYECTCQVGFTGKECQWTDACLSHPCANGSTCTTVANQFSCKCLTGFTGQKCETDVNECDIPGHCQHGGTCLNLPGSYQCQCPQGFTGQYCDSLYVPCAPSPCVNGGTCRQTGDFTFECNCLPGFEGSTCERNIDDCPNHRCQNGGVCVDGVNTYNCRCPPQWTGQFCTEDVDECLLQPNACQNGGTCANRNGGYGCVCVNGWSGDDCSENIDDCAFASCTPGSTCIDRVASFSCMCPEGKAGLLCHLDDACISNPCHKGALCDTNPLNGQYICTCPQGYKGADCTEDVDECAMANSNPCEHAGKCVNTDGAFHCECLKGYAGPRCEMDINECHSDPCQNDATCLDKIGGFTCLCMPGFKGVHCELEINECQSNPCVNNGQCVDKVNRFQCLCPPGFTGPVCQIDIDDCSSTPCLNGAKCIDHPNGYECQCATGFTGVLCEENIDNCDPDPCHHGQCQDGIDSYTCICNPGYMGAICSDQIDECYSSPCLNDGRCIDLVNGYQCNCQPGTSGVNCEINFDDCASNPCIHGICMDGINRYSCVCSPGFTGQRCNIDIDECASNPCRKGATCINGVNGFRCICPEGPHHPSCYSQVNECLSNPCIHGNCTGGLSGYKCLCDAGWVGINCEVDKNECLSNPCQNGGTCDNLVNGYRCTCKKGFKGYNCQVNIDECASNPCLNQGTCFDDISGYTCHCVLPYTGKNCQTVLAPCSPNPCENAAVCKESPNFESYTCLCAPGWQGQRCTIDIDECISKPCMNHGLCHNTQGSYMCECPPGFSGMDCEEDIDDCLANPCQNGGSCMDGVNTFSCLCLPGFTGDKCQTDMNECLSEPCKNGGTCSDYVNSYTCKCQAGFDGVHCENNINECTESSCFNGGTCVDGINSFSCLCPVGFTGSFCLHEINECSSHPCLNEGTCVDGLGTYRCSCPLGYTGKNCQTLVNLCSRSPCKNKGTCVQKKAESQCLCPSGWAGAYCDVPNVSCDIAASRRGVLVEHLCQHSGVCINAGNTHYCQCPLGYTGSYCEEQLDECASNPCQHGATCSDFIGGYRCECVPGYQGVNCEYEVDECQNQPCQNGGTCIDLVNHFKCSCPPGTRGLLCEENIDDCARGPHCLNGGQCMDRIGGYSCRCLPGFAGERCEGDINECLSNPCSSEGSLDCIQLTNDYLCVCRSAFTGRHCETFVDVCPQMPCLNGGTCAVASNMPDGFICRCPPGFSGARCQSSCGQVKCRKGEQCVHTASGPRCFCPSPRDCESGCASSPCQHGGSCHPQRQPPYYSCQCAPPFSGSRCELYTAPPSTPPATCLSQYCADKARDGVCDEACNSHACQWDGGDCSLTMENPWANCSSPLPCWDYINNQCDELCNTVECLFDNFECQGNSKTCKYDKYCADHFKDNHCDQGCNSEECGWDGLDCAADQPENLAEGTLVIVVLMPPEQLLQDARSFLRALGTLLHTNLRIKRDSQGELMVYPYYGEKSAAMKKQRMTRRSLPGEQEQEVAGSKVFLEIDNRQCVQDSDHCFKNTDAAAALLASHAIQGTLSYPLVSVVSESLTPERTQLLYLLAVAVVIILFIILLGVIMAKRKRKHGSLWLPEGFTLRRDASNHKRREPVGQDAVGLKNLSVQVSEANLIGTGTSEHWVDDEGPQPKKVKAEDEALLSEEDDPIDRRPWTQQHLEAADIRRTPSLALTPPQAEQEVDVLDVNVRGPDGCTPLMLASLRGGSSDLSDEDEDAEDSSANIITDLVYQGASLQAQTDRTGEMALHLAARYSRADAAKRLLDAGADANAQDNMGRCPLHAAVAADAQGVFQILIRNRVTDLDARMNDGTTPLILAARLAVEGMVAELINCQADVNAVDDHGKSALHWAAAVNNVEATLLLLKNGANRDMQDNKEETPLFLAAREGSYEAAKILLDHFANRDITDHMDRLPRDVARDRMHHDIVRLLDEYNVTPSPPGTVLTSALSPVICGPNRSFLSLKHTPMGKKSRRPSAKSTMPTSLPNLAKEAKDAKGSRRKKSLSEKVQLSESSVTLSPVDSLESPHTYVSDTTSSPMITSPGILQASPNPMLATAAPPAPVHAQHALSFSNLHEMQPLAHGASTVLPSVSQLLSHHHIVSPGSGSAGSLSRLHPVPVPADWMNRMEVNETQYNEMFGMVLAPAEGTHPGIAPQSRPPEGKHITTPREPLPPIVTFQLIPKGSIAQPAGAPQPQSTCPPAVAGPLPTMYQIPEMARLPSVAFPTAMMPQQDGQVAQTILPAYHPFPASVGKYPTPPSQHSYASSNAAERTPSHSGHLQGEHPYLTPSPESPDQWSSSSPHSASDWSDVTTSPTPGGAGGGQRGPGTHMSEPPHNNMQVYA
Pro-neuregulin-1, membrane-bound isoform (Homo sapiens), sequence (Q02297 whole entry, looked up, the tested form may be a part, canonical isoform): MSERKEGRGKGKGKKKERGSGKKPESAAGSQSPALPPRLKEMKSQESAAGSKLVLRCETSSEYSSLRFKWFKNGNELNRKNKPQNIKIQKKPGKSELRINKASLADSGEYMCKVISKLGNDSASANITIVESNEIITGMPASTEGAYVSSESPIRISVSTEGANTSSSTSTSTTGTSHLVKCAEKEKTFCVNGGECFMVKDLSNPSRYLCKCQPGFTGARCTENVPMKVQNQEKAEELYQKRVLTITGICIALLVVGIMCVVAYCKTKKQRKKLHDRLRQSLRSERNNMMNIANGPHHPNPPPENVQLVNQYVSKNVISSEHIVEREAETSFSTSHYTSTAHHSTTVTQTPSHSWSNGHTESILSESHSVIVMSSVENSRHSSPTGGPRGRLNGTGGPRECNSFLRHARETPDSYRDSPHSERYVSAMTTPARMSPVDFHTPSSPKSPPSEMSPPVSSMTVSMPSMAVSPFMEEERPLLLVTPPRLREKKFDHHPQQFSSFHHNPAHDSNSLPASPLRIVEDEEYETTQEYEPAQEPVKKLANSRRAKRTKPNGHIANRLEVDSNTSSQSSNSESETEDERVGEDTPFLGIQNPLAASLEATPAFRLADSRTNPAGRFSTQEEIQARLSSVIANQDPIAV

| Compound | composite z-score [1] | composite z-score [2] | composite z-score [3] | composite z-score [4] | composite z-score [5] | composite z-score [6] | composite z-score [7] | z-score [8] | composite z-score [9] | composite z-score [10] | composite z-score [11] | z-score [12] | z-score [13] | z-score [14] | composite z-score [15] | z-score [16] | composite z-score [17] | composite z-score [18] | composite z-score [19] | composite z-score [20] |
| --- | --- | --- | --- | --- | --- | --- | --- | --- | --- | --- | --- | --- | --- | --- | --- | --- | --- | --- | --- | --- |
| C=C(C(=O)CC[C@@H](OC(=O)c1cccnc1)c1ccc(CO)o1)C(C)C | -0.35 | 0.328 | -0.019 | 0.715 | 0.29 | 1.08 | 0.592 | 0.305 (inactive) | 0.337 | 0.0373 | 1.54 | 0.813 (inactive) | -0.485 (inactive) | -0.0796 (inactive) | 1.97 | -0.601 (inactive) | -0.0415 | 1.53 | 1.14 | -0.0697 |
| COCCCNC(=O)[C@@]1(Cc2ccccc2I)c2ccccc2C(=O)N(Cc2ccccc2)[C@H]1c1ccc(CO)cc1 | 0.094 | -0.785 | -0.142 | -0.487 | -1.61 | 0.542 | 1.34 | -4.46 (inactive) | -0.656 | 0.0695 | 0.96 | 0.411 (inactive) | 0.512 (inactive) | 0.951 (inactive) | 1.62 | 0.0006 (inactive) | -0.204 | -1.27 | -1.37 | -0.302 |
| CCCCCCC#C[Si](O[C@H](c1ccccc1)c1cn([C@H](C)c2ccccc2)nn1)(C(C)C)C(C)C | -0.0028 | 0.247 | -0.083 | 0.291 | 0.315 | 0.114 | -0.333 | -0.532 (inactive) | -0.495 | 0.0147 | 0.789 | -0.285 (inactive) | 0.994 (inactive) | -0.0401 (inactive) | 0.828 | 1.33 (inactive) | -0.211 | 0.476 | 0.579 | -0.099 |
| C=C(CCCC)/C(=C/C[C@H](OC(C)=O)c1ccc(CO)o1)c1cc(C(=O)OC)ccc1OC | -0.509 | -0.296 | -0.0333 | 0.525 | -0.0467 | 0.714 | 0.888 | -0.313 (inactive) | 0.439 | -0.0618 | 1.56 | 1.02 (inactive) | -1.01 (inactive) | -0.194 (inactive) | 1.8 | 1.05 (inactive) | -0.0371 | 1.8 | 1.09 | -0.125 |
| Cc1ccc(S[C@]2(C(=O)NCC(F)(F)F)CC(=O)N(C3Cc4ccccc4C3)[C@@H]2c2ccc(CO)cc2I)cc1 | 1.27 | 0.0708 | -0.11 | -0.433 | -0.929 | 0.569 | 0.455 | -0.92 (inactive) | -0.265 | 0.0024 | -0.535 | 0.0775 (inactive) | -0.967 (inactive) | 1.81 (inactive) | 1.18 | -0.701 (inactive) | 0.157 | -0.883 | -1.08 | -0.255 |
